The campaign covered roughly 69,000 compounds. About 950 (1.4%) showed an effect of 50% or more. The full list was thinned out, with strong results kept by preference.
Tested on: Mycobacterium tuberculosis
Assay: Cornell M. t heat shock assay; further: in the data most compounds retested in dose-response had high values
Type: functional, organism-based
Parameters: dose or concentration left out as unconfirmed

Q: With `Cc1c[nH]c(C2CCCN(Cc3ccccc3C(=O)O)C2)n1.O=CO` (centres undefined) as the molecule, how does the “Percent Effect” value read?
A: -20.14%

Q: With `O=C(CN1CCCCC1Cn1cncn1)Nc1ccncc1` (centres undefined) as the molecule, how does the “Percent Effect” value read?
A: -9.468%

Q: For `Cc1noc([C@@H]2C[C@H]3OCC[C@H]3N(S(=O)(=O)c3cccnc3)C2)n1.O=C(O)C(F)(F)F`, which “Percent Effect” value is on record?
A: -33.58%

Q: How did the “Percent Effect” value turn out when `Cc1ccccc1C(C)N(C)Cc1nc2c(cnn2C)c(=O)[nH]1` (centres undefined) was run?
A: -10.61%

Q: `N#Cc1nc(COc2ccc3c(c2)OCO3)oc1NC1CCCCC1` was tested. Which “Percent Effect” value did it give?
A: 5.438%

Q: For `CN(C)Cc1nc(C(=O)N2CCCC(COc3ccc(F)cc3)C2)cs1` (centres undefined), which “Percent Effect” value is on record?
A: -4.47%

Q: How did the “Percent Effect” value turn out when `COCC(=O)N1CCC(c2cc3ncccc3c(O)n2)CC1` was run?
A: 10.22%

Q: With `CC(C)c1nc(CN2CCc3onc(-c4cccc(F)c4)c3C2)no1` as the molecule, how does the “Percent Effect” value read?
A: 35.68%

Q: For `NC(=O)c1ccc(CN2C(=O)C3(CCNCC3)Nc3ccccc32)cc1`, which “Percent Effect” value is on record?
A: 0.2477%

Q: With `CCN(CC)CCn1c(NC(=O)c2scnc2C)nc2ccccc21` as the molecule, how does the “Percent Effect” value read?
A: 46.93%

Q: `CCOc1ccc(C2C3=C(O)OCC3=Nc3nc(SC)nc(N)c32)cc1` (centres undefined) was tested. Which “Percent Effect” value did it give?
A: 5.942%

Q: Which “Percent Effect” value does the source give for `Cc1ccc(C(C)NCCc2nccn2Cc2ccccc2)o1` (centres undefined) here?
A: -11.63%

Q: Which “Percent Effect” value does the source give for `Cc1cnn(CC2CCCCN2Cc2ncc(C(C)(C)C)o2)c1` (centres undefined) here?
A: -8.099%

Q: `COCC1c2c(cnn2C)CCN1Cc1cccc(C)c1.O=C(O)C(F)(F)F.O=C(O)C(F)(F)F` (centres undefined) was tested. Which “Percent Effect” value did it give?
A: -46.03%

Q: Which “Percent Effect” value does the source give for `CCc1cnc(N)nc1NCc1ccc(OC)c(OC)c1` here?
A: 5.948%

Q: For `COc1ccc(NC(=O)N(CCO)Cc2ccsc2)c(OC)c1`, which “Percent Effect” value is on record?
A: -10.14%

Q: For `COc1ccc(OC)c([C@@H]2N[C@H](c3nccs3)Cc3ccsc32)c1`, which “Percent Effect” value is on record?
A: 6.308%

Q: For `Cn1cc(CN(Cc2ccccn2)Cc2ccccc2Cl)cn1`, which “Percent Effect” value is on record?
A: 20.97%

Q: For `CCc1cc(NCCNc2cccnc2)n2nccc2n1`, which “Percent Effect” value is on record?
A: 0.7035%

Q: For `CC(=O)N1CCC(c2nc3ccc(NC4CCC4)cn3n2)CC1.O=C(O)C(F)(F)F`, which “Percent Effect” value is on record?
A: 21.7%

Q: How did the “Percent Effect” value turn out when `Cc1oc(-c2nc(C#N)c(NC(C)(C)C)o2)cc1S(=O)(=O)N1CCCC1` was run?
A: 1.248%

Q: How did the “Percent Effect” value turn out when `O=C(Cc1cnccn1)N1C[C@H]2CC[C@@H]1CN(Cc1cscn1)C2` was run?
A: -4.902%

Q: For `O=C(CNC(=O)c1ccoc1)NCCOc1ccc2c(c1)CCC2`, which “Percent Effect” value is on record?
A: 12.38%

Q: Which “Percent Effect” value does the source give for `COc1nccnc1-c1cc(NC2CCCC2)nc2[nH]ccc12` here?
A: 103.35%

Q: With `O=C(O)C(F)(F)F.O=C(c1ccc[nH]1)N1CCCn2c(CNC3CCC3)nnc2C1` as the molecule, how does the “Percent Effect” value read?
A: 92.9%

Q: With `CC1CCN(CCCNC(=O)NC(C)c2nncn2C)CC1` (centres undefined) as the molecule, how does the “Percent Effect” value read?
A: 68.75%

Q: Which “Percent Effect” value does the source give for `Cc1ccc2c(c1)OCCCC2NC1CCN(C)CC1` (centres undefined) here?
A: 11.02%

Q: `O=C(C1CC=CC1)N1CCC2(CCN(Cc3ccccn3)C2=O)C1.O=C(O)C(F)(F)F` (centres undefined) was tested. Which “Percent Effect” value did it give?
A: -18.77%

Q: With `CNC(=O)[C@H]1CO[C@H]2CCN(c3ncc(F)cn3)C[C@H]2C1.O=C(O)C(F)(F)F` as the molecule, how does the “Percent Effect” value read?
A: -11.38%

Q: Which “Percent Effect” value does the source give for `COCCn1c(-c2cccc(OC)c2)cnc1NC(=O)NCCC(C)C` here?
A: 67.45%

Q: With `O=C(c1cc(COc2ccc3c(c2)OCO3)[nH]n1)N1CCCC1` as the molecule, how does the “Percent Effect” value read?
A: 27.84%

Q: How did the “Percent Effect” value turn out when `CC(c1cccs1)N(C)Cc1cnc(-c2ccccn2)nc1` (centres undefined) was run?
A: 106.1%

Q: `CCOc1ccc(CNCC(O)c2ccccc2)cc1Cl.Cl` (centres undefined) was tested. Which “Percent Effect” value did it give?
A: 35.2%

Q: For `COc1cccc(CN2CCCCC2c2n[nH]cc2-c2cc(C)no2)c1.Cl` (centres undefined), which “Percent Effect” value is on record?
A: 13.26%

Q: With `Cc1cnc(CN(C)C2CCN(CC(=O)Nc3nccs3)C2)o1` (centres undefined) as the molecule, how does the “Percent Effect” value read?
A: 66.08%

Q: How did the “Percent Effect” value turn out when `Cc1ccc(N2CCCC(c3[nH]ncc3Cc3ccccc3)C2)nn1` (centres undefined) was run?
A: 8.561%

Q: For `c1cnn(CC2CN(Cc3nc(-c4ccsc4)no3)CCO2)c1` (centres undefined), which “Percent Effect” value is on record?
A: -8.346%

Q: With `COc1c[nH]c(C(=O)Nc2nc(C(C)(C)C)cs2)cc1=O` as the molecule, how does the “Percent Effect” value read?
A: 39.24%

Q: With `Cc1nc(CN2C(=O)COC3(CCN(Cc4ccsc4)CC3)C2C)cs1.O=C(O)C(F)(F)F` (centres undefined) as the molecule, how does the “Percent Effect” value read?
A: -25.28%

Q: `COCC1N(C(=O)N2CCOCC2)[C@H]2CC[C@]1(O)CC2` (some centres undefined) was tested. Which “Percent Effect” value did it give?
A: -3.821%

Q: How did the “Percent Effect” value turn out when `Cc1ccc(CN2CCOC3(CCN(CC4CCOC4)CC3)C2)cc1.O=C(O)C(F)(F)F.O=C(O)C(F)(F)F` (centres undefined) was run?
A: 35.27%

Q: How did the “Percent Effect” value turn out when `CC[C@]12CN3C[C@](C)(CN(C1)C3c1[nH]c(=O)[nH]c(=O)c1C)C2=O` (some centres undefined) was run?
A: 68.87%

Q: How did the “Percent Effect” value turn out when `CC(=O)N1C[C@@H]2CC[C@H](C1)N(S(=O)(=O)c1cc(F)ccc1C)C2` was run?
A: -2.155%

Q: Which “Percent Effect” value does the source give for `COC1COC2(CCN(CC3CC3)CC2)C1.O=C(O)C(F)(F)F` (centres undefined) here?
A: -5.009%
